Most compounds without a hit are left out; they make up all but 3.3% or so of the library.
Hsp90 Hop PPI = qHTS Assay for Disrupters of an Hsp90 Co-Chaperone Interaction. AID 595, 2007. AlphaScreen TPR2A-His6 binding biotin-Hsp90 C-terminal peptide. Potency, µM (highest dose often 57 µM). Hsp90 C-terminal peptide / TPR2A (Hop) interaction, human. 71,000 compounds, 0.44% hits; active means well fitted curve in either direction with a large enough effect; inconclusive means small, poorly fitted or top-dose-only effect, or another doubt
YjeE inh = qHTS Assay for Inhibitors of YjeE; 71,000 compounds, 0.05% hits; Potency, µM; purified YjeE enzyme, qHTS inhibition assay; tRNA threonylcarbamoyladenosine biosynthesis protein TsaE (Escherichia coli (strain …
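Fluorescence polarization of a BODIPY Texas Red–ADP probe (2 uM) bound to purified YjeE (10 uM) was read after 15 min room-temperature incubation with compounds. Loss of polarization marks inhibitors; ADP serves as titrated control.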
HEK293 cAMP cs = qHTS Assay for Agonists of the Thyroid Stimulating Hormone Receptor: Activators of Intracellular cAMP Concentrations in Parental HEK 293. Potency, µM (titrated, usually from 57.1 µM), most hits filed as activators. parental HEK293 CNG cAMP sensor, membrane potential fluorescence. AID 938, 2007. 73,000 compounds, 2.5% hits; further: nearly all actives have a fitted effect of over 55% in size
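Parental HEK 293 cells stably expressing a cAMP-gated CNG channel were loaded with membrane potential dye containing 100 uM RO 20-1724 for 60 min. Compound added for 30 min; depolarization read as fluorescence intensity at 590 nm.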
BRCT PPI green = qHTS Assay for Inhibitors of BRCT-Phosphoprotein Interaction (Green Fluorophore); 75,000 compounds, 0.05% hits; BRCA1 BRCT-phosphopeptide binding, green fluorescence polarization; Breast cancer type 1 susceptibility protein (Homo sapiens), P38398; Potency, µM (series often up to 76.9 µM), most hits filed as inhibitors
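Compounds were incubated for 12 min at room temperature with a complex of 100 nM fluorescein-tagged pBACH1 decapeptide and 250 nM His-tagged BRCT protein. Buffer was phosphate pH 7.3 with EDTA, DTT and Tween 20. Disruption of binding lowers the polarization signal.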
BRCT inh red = qHTS Assay for Inhibitors of BRCT-Phosphoprotein Interaction (Red Fluorophore). Breast cancer type 1 susceptibility protein (Homo sapiens), P38398. Potency, µM (doses to about 76.9 µM), most hits filed as inhibitors. BRCT-phosphopeptide binding, red fluorescence polarization. 75,000 compounds, 0.03% hits
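Rhodamine-labelled pBACH1 10-mer (100 nM) bound to BRCT domain (100 nM) at pH 7.3; compounds incubated 12 min room temperature, polarization read. Free peptide defines full inhibition; unlabelled decapeptide titrated as control.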
TSHR ag = qHTS Assay for Agonists of the Thyroid Stimulating Hormone Receptor | Thyrotropin receptor (Homo sapiens), P16473 | HEK293-CNG-TSHR cells (CNG channel as cAMP sensor), membrane potential dye, cAMP | Potency, µM (top dose mostly 57.1 µM), actives largely listed as activators | 73,000 compounds, 0.48% hits; active means well fitted activation curve with a large enough effect in the main read-out, with a control signal flat, not every such curve was filed as active; inconclusive means small, poorly fitted or top-dose-only effect, or a change in a side signal; inactive means no such curve, though single readings can be large or run the other way; reference of the percent scale not stated here;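 further: the control signal comes from parental cells without the receptor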
Target sequence (P16473 whole entry, looked up): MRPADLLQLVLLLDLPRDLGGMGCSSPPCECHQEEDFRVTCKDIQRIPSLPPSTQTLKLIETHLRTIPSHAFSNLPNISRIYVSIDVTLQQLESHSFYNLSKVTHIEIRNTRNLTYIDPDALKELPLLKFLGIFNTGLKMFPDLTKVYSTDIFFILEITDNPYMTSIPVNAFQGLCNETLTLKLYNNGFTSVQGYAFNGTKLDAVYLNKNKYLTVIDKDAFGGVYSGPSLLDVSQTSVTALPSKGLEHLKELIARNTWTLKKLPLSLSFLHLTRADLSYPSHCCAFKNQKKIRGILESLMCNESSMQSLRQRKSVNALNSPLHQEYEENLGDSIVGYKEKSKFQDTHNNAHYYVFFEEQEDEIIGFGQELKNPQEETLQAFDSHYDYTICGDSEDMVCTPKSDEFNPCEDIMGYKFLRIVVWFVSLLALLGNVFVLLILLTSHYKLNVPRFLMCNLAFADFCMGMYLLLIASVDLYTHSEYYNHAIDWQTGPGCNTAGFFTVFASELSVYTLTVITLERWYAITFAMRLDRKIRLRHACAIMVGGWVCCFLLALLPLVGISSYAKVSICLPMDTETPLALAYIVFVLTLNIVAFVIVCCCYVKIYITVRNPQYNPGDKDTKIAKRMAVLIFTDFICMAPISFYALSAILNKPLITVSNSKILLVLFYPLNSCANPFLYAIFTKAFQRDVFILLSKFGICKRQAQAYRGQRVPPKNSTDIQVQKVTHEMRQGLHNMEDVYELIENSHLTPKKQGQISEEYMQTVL
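HEK 293 cells stably expressing TSHR and a cAMP-gated CNG channel; parental CNG-only cells as counterscreen. Cells preloaded 60 min with membrane potential dye plus 100 uM RO 20-1724, then compound 30 min; fluorescence read at 590 nm.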
Hits are given with their value; 0 = inactive; ? = inconclusive; - = no result shown; ! = not active in a repeat; [ ] = another dose, or the depositor's remark. Unless noted, the call rests on the fitted dose curve; in most records, active means well fitted curve in the direction sought with a large enough effect; inconclusive means small, poorly fitted or top-dose-only effect, or another doubt; inactive means no such curve, though single readings can be large; an effect the other way counts as inactive or inconclusive.

SMILES | Hsp90 Hop PPI | YjeE inh | HEK293 cAMP cs | BRCT PPI green | BRCT inh red | TSHR ag
CCN(CC)CCCCNC(=O)c1ccc(Cc2nc3ccccc3[nH]2)cc1 | - | - | 0 | 0 | 0 | 0
CCOC(=O)c1ccccc1NC(=O)CSc1nnc(Cc2cccn2C)n1-c1ccc(C)cc1 | ? | 0 | 32µM | 0 | 0 | ?
COc1ccc(-n2nnc3c(=O)n(Cc4cccc(C)c4)cnc32)cc1 | 0 | 0 | 25.1µM | 0 | 0 | ?
CN1CCN(c2ncc3nc(-c4ccccc4)c(=O)n(Cc4ccc(F)cc4)c3n2)CC1 | 0 | 0 | ? | 0 | 0 | ?
FC(F)(F)c1cccc(N2CCN(c3nnnn3-c3ccccc3)CC2)c1 | 0 | 0 | 31.6µM | 0 | 0 | ?
CCCCc1c(O)nc(SCC(=O)Nc2ccc3c(c2)CCC3)[nH]c1=O | 0 | 0 | 0 | 0 | 0 | 0
CC1(C)OC(C(O)(c2cc(F)c(F)c(F)c2)c2cc(F)c(F)c(F)c2)C(C(O)(c2cc(F)c(F)c(F)c2)c2cc(F)c(F)c(F)c2)O1 (configuration not stated) | - | - | 0[11.4 µM] | 0[15.4 µM] | 0[15.4 µM] | 0[11.4 µM]
C=C1CC[C@@H]2O[C@]2(C)CC[C@@H]2[C@H]1CC2(C)C | 0 | 0 | 0 | - | - | 0
CCCn1c(C)nc2c(NCCN3CCOCC3)nc(C)nc21 | 0 | 0 | 0 | 0 | 0 | 0
COc1ccc2nc(N3CCC(O)CC3)c(C#N)cc2c1 | 0 | 0 | 0 | 0 | 0 | 0
Nc1ncnc2c1ncn2[C@@H]1O[C@@H](COP(=O)(O)OP(=O)(O)OP(=O)(O)OP(=O)(O)OC[C@@H]2O[C@@H](n3cnc4c(N)ncnc43)[C@@H](O)[C@H]2O)[C@H](O)[C@@H]1O | 0 | 50µM | 0 | 0 | 0 | 0
COc1ccccc1-n1c(SC)nc(O)cc1=O | 0[2.3 µM] | 0 | 32µM | 0 | 0 | ?
CC(C)C[C@H](NC(=O)[C@@H](NC(=O)N[C@@H](Cc1ccccc1)C(=O)O)[C@H]1CCN=C(N)N1)C(=O)N[C@H](C=O)Cc1ccccc1 | 0 | 0 | 0 | - | - | 0
Cc1ccc(C)c2[nH]c(=O)c(CCNC(=O)c3ccc(S(=O)(=O)N(C)C)cc3)cc12 | 0 | 0 | 0 | 0 | 0 | 0
C[C@@H]1C=C[C@](Cc2ccccc2)(C(=O)O)N1C(=O)c1ccccc1 | 0 | 0 | 0 | 0 | 0 | 0
C[C@@]12C[C@H](O)[C@@H]3[C@H](CCC4=CC(=O)CC[C@]43C)[C@H]1CC[C@@H]2c1csc(-c2ccccc2)n1 | 0[11 µM] | 0 | 0[11.4 µM] | 0[15.4 µM] | 0[15.4 µM] | 0[11.4 µM]
CCOC(=O)c1cnn(-c2nc(-c3ccccc3)nc3c2COC(C)(C)C3)c1N | 0 | 0 | 0 | 0 | 0 | 25µM
CCOC(=O)C1CCN(S(=O)(=O)c2ccc3[nH]c(=O)oc3c2)CC1 | 0 | 0 | 0 | 0 | 0 | 0
CC12C=C(/C=C/c3ccc(F)cc3)C(C)(C1)C(c1ccc(F)cc1)CC2=O (configuration not stated) | - | - | 0[11.4 µM] | 0[15.4 µM] | 0[15.4 µM] | 0[11.4 µM]
COc1ccc(S(=O)(=O)Nc2ccc3c(c2)OCO3)cc1OC | 0 | 0 | 0 | 0 | 0 | 0
CCOc1ccc(Br)cc1-c1noc(-c2cccs2)n1 | ? | 0 | 0 | 0 | 0 | 25.1µM
Cc1ccc2c(c1)cc(CN(Cc1cccs1)C(=O)c1ccco1)c1nnnn12 | 0 | 0 | 15.8µM | 0 | 0 | ?
CCC(C(=O)Nc1cc(C)nn1-c1nc(C)cc(C)n1)c1ccccc1 (configuration not stated) | 0 | 0 | 16µM | 0 | 0 | ?
Cc1cc2c(C(C)C)c(O)c(O)c(C=O)c2c(O)c1-c1c(C)cc2c(C(C)C)c(O)c(O)c(C=O)c2c1O | ? | 100µM! | 0 | 0 | 0 | 0
CCOC(=O)c1cnc(-n2nc(C)cc2C)nc1Nc1ccc(N(C)C)cc1 | 0 | 0 | 0 | 0 | 0 | 0
SMILES | Hsp90 Hop PPI | YjeE inh | HEK293 cAMP cs | BRCT PPI green | BRCT inh red | TSHR ag
CCNc1ncc2nc(-c3cc(F)cc(F)c3)c(=O)n(C3CC3)c2n1 | 0 | 0 | 0 | 0 | 0 | 0
CC(C)(C)NC(=O)NC(=O)COc1ccccn1 | 0 | 0 | 10µM | 0 | 0 | ?
CC(=O)NCCSC(=O)c1ccc(F)cc1 | 0 | 0 | 3.2µM | 0 | 0 | ?
Brc1cc2c(cc1Cn1c(-c3cncs3)nc3ccccc31)OCO2 | 0 | 0 | 7.94µM | 0 | 0 | ?
CCc1ccccc1OC[C@@H](O)CN[C@H]1CCCc2ccccc21 | 0 | 0 | 39.8µM | 0 | 0 | ?
O=[N+]([O-])c1cc(Cc2cc([N+](=O)[O-])c3cccnc3c2O)c(O)c2ncccc12 | 1.6µM | 0 | 0[11.4 µM] | 0[15.4 µM] | 0[15.4 µM] | 0[11.4 µM]
CCNc1ncc2nc(-c3cccs3)c(=O)n(Cc3ccc(F)cc3)c2n1 | 0 | 0 | 0 | 0 | 0 | 0
CCOC(=O)C1CCN(c2nc3cc(OC)ccc3cc2C#N)CC1 | 25µM | 0 | ? | 0 | 0 | ?
CCC(=O)N1CCN(c2nc(-c3ccccc3)c3c(c2C#N)CCCC3)CC1 | 0[11 µM] | 0 | 3.98µM | 0 | 0 | ?
CCC(C)(C)n1nnnc1C(c1ccc(C)cc1)N1CCN(Cc2cccnc2)CC1 (configuration not stated) | 0 | 0 | 0 | 0 | 0 | 0
CCOc1ccc2[nH]c(=O)c(CN(Cc3ccco3)C(CC)c3nnnn3Cc3ccccc3)cc2c1 (configuration not stated) | 0 | 0 | 0 | 0 | 0 | -
CCCCCCCCCCCCCCCCCCOC[C@@H](COP(=O)([O-])OCC[N+](C)(C)C)OC | 0 | 0 | 0 | 0 | 0 | 0
C[C@H]1[C@H](C)CC[C@]2(C(=O)O)CC[C@]3(C)C(=CC[C@@H]4[C@]5(C)C[C@H](O)[C@@H](O)[C@@](C)(CO)[C@@H]5[C@H](O)C[C@@]43C)[C@H]12 | 0[11 µM] | 0 | ? | 0[15.4 µM] | 0[15.4 µM] | ?
CC1=C(C(=O)OCc2ccccc2)C(C2CCCCC2)NC(=O)N1CCCCCC(=O)O (configuration not stated) | 0 | 0 | ? | 0 | 0 | ?
COc1ccc(CCNc2nc(C)nc3c2oc2ccccc23)cc1OC | 0 | 0 | ? | 0 | 0 | ?
CCOC(=O)c1cccc(NC(=O)c2cc3sccc3n2C)c1 | 0 | 0 | 10µM | 0 | 0 | ?
COc1cccc(Oc2cn[nH]c2-c2ccc(O)cc2O)c1 | 0 | 0 | 1µM | 0 | 0 | ?
N#C/C(=C\c1ccc(O)c(O)c1)C(=O)c1ccc(O)c(O)c1 | ? | 0 | 0 | 0 | 0 | 0
COC(=O)c1ccc(CSc2nc(-c3ccccc3)cs2)o1 | ? | 0 | 40µM | 0 | 0 | ?
CCN(CC)S(=O)(=O)c1cccc(-c2nnc(SCC(=O)c3cc(C)n(C)c3C)o2)c1 | 0 | 0 | 15.8µM | 0 | 0 | ?

High-throughput results: PubChem, National Center for Advancing Translational Sciences (NCATS)
